Screening results as filed in PubChem.
Shown is part of a subset that was picked to be rich in hits.
ST2 inh = blocks human ST2 binding to IL-33. inhibition, % for hits at 17 µM. actives 2.3% (n = 78,000). AlphaLISA ST2-Fc/biotin-IL-33 interaction, 1 h. AID 1259354; in the data active = inhibition above about 30%
Target sequence (Q01638 whole entry, looked up): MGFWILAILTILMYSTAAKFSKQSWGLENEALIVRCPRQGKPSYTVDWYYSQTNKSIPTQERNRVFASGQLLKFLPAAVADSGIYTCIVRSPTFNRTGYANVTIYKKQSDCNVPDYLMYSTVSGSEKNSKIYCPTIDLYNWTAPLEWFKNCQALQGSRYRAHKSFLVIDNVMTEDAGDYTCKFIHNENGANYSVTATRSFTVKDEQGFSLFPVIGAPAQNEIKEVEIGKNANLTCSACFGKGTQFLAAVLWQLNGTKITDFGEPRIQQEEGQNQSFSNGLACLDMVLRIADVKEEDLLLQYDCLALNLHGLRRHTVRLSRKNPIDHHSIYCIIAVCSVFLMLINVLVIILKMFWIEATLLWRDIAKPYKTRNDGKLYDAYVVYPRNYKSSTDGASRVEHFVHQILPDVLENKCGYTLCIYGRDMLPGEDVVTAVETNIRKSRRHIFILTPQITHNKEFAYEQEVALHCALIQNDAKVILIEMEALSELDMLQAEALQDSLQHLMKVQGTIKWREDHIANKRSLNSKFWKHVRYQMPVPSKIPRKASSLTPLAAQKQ
* marks the source's active call; other numbers are inactive results; ! = not active in a repeat.

Cc1ccc(S(=O)(=O)N2CCc3ccccc32)cc1C(N)=O was read as ST2 inh inactive.
Nc1cc(C(=O)O)ccc1NC1CCCCC1 was read as ST2 inh 31.0%*.
For CN(C)c1ccc(NC(=O)CCC(=O)O)cc1 the results were ST2 inh 51.0%*.
Screening COc1ccccc1-n1c(SCC(=O)Nc2ccccc2)nc2c(c1=O)SCC2 returned ST2 inh 35.0%*!.
`COC(=O)[C@@H]1Cc2ncn(Cc3ccc(OC)cc3)c2CN1Cc1ccc(OC)cc1` gave ST2 inh 89.0%*.
For Cc1c(C(=O)N2CCCCC2C)sc2ncnc(N3CCN(c4ccccn4)CC3)c12 (stereo not drawn) the results were ST2 inh inactive.
COCCNC(=S)N[C@H]1C[C@H]2C(=O)NC[C@@H](CCC(=O)N3CCOCC3)N2C1 was read as ST2 inh inactive.
`COc1ccc2nc3oc(C(=O)NCc4cccs4)cc3cc2c1` gave ST2 inh 35.0%*.
CCCCOc1ccc(C2C(=O)N(C3CCCCC3)CC(=O)N2C2CCCC2)cc1 (stereo not drawn) was read as ST2 inh inactive.
O=C(OCCN1C(=O)c2ccccc2C1=O)c1ccccc1Cl was read as ST2 inh inactive.
COc1ccc(CNc2oc(COc3ccc(OC)cc3)nc2C#N)cc1 was read as ST2 inh inactive.
`CC1CN(c2c3c(c(C#N)c4nc5ccccc5n24)CCC3)CC(C)O1` (stereo not drawn) gave ST2 inh inactive.
Screening CC(C)(C)C1CCc2onc(C(=O)NCc3ccc(Cl)cc3)c2C1 (stereo not drawn) returned ST2 inh inactive.
For COc1ccc(NC(=O)NCCc2nc3cccnc3n2C2CCCCC2)cc1OC the results were ST2 inh inactive.
`COc1cccc(NC(=O)N[C@H]2CCN3C(=O)[C@@H](Cc4ccccc4)NC(=O)[C@H]23)c1` gave ST2 inh inactive.
COc1ccccc1NC(=O)c1cc2c(=O)n3ccccc3nc2n1C was read as ST2 inh inactive.
`O=C(CSc1nccc2ccccc12)c1ccccc1` gave ST2 inh inactive.
For Cc1cccc(NC(=O)c2ccc([N+](=O)[O-])cc2Cl)c1 the results were ST2 inh 31.0%*.
`Cc1ccc(-n2c(SCC(=O)Nc3ccccc3F)nc3c(c2=O)SCC3)cc1` gave ST2 inh 32.0%*.
COc1ccc(C2C(C(=O)Nc3nc4ccccc4s3)=C(C)NC3=C2C(=O)CC(C)(C)C3)cc1 (stereo not drawn) was read as ST2 inh inactive.
Screening CCOC(=O)C1CCN(C(=O)C2c3ccccc3Oc3ccccc32)CC1 returned ST2 inh inactive.
Screening Cc1nn(S(=O)(=O)c2ccc(Br)cc2)c(C)c1Sc1ccccc1 returned ST2 inh inactive.
For Cc1ccc2c(-c3cc4c(n(CC5CC5)c3=O)CCN(C(=O)Cc3c(C)noc3C)C4)cccc2n1 the results were ST2 inh inactive.
`COc1cc(OC)c(C=Nc2cc([N+](=O)[O-])ccc2C)cc1Br` gave ST2 inh inactive.
O=C(NCCCN1CCN(c2ccc(F)cc2)CC1)c1ccc2nc3ccccc3c(=O)n2c1 was read as ST2 inh inactive.
Screening CC(C)c1ccc(Nc2c(-c3ccco3)nc3ccccn23)cc1 returned ST2 inh inactive.
`CCn1cc(NC(=O)c2cccc(CN3CCCC3c3cc(C)no3)c2)nn1` (stereo not drawn) gave ST2 inh inactive.
`COc1ccc(OC)c(-c2cc(C(=O)Nc3sc4c(c3C(N)=O)CCC(C)C4)no2)c1` (stereo not drawn) gave ST2 inh inactive.
`CN(C)c1ccc(/C=C/c2nc3ccc(I)cc3c(=O)n2C)cc1` gave ST2 inh 42.0%*.
For CN(C)C1N(C(=O)c2ccc(Cl)cc2)N=C2c3ccccc3S(=O)(=O)N21 (stereo not drawn) the results were ST2 inh inactive.
Screening O=C(NC1CC(=O)N(c2ccccc2)C1)c1ccc(Br)o1 (stereo not drawn) returned ST2 inh inactive.
For Cc1nc(N2CCCC(N)CC2)c2ccsc2n1 (stereo not drawn) the results were ST2 inh inactive.
For O=C(c1cc(COc2ccc3c(c2)OCO3)[nH]n1)N1CCCO1 the results were ST2 inh inactive.
`N#Cc1nc(COc2ccc(Cl)cc2)oc1N1CCN(Cc2ccccc2)CC1` gave ST2 inh 57.0%*.
`CC(C)c1cc(C(=O)N2CCCC3(CN(C)C(=O)O3)C2)cs1` (stereo not drawn) gave ST2 inh inactive.
COc1ccc(/C=C/c2nc3ccccc3c(=O)n2Cc2ccccc2)cc1 was read as ST2 inh inactive.
`CC1C=CCC2C(=O)N(c3cccc(O)c3)C(=O)C12` (stereo not drawn) gave ST2 inh inactive.
`O=C1c2c(O)ccc(O)c2C(=O)c2c(NCCNCCO)ccc(NCCNCCO)c21` gave ST2 inh 82.0%*.
`O=C1CC(N2CCN(Cc3ccc4c(c3)OCO4)CC2)C(=O)N1Cc1ccc(Cl)cc1` (stereo not drawn) gave ST2 inh inactive.
`Cc1ccc(S(=O)(=O)N(C)CC(=O)NC2CCCCCC2)cc1` gave ST2 inh inactive.
Screening O=C(O)c1cccc(NS(=O)(=O)c2cccc(C(=O)Nc3ccccc3)c2)c1 returned ST2 inh inactive.
CNC(=O)c1cccc(-c2cc(NCc3cccnc3)nc3[nH]ccc23)c1 was read as ST2 inh inactive.
CC(C)NC(=O)C1CC(=O)N(c2ccc(F)c(Cl)c2)C1 (stereo not drawn) was read as ST2 inh inactive.
CCNC(=O)c1cn(CC(C)C)cc(C(=O)NCC(C)c2ccccc2)c1=O (stereo not drawn) was read as ST2 inh inactive.
Screening COc1ccccc1N1CCN([C@@H]2[C@H](O)[C@H](CO)O[C@@H]2CNC(=O)c2cccc(F)c2)CC1 returned ST2 inh inactive.
`CCN(CC)CCN(C)Cc1cc(I)c(O)c(OC)c1` gave ST2 inh 94.0%*.
For COc1ccc(OC)c(S(=O)(=O)NC2CCCCC2C)c1 (stereo not drawn) the results were ST2 inh inactive.
Screening O=C(Nc1ccc(Cl)c(N2CCCS2(=O)=O)c1)c1c(F)cccc1F returned ST2 inh inactive.
CN(Cc1ccc2nsnc2c1)Cc1nc(-c2cnccn2)no1 was read as ST2 inh inactive.
For Cn1c(=O)c2c(nc(N3CCN(c4ccccn4)CC3)n2Cc2ccccc2F)n(C)c1=O the results were ST2 inh inactive.
O=C(/C=C1\Sc2ccccc2NC1=O)NCc1ccc2c(c1)OCO2 was read as ST2 inh inactive.
For Cc1ccc(-c2nc3ccc(Br)cn3c2Nc2ccc3c(c2)OCO3)o1 the results were ST2 inh inactive.
For COc1ccc(/C=C/C#N)cc1OC the results were ST2 inh inactive.
N#C/C(=C\c1ccc(-c2ccccc2)o1)C(=O)Nc1cccc2ncccc12 was read as ST2 inh 40.0%*.
Screening CC(=O)c1ccc(N2CN=c3s/c(=C\c4cccnc4)c(=O)n3C2)cc1 returned ST2 inh inactive.
Screening O=C(CN1CCN(Cc2ccccc2F)C1=O)NCCC1=CCCCC1 returned ST2 inh inactive.
Screening CCCC1=Nc2cc(C(=O)O)ccc2Sc2ccc(C)cc21 returned ST2 inh inactive.
For O=C1CCCc2oc3ccc(NS(=O)(=O)c4cccc5ccccc45)cc3c21 the results were ST2 inh inactive.
Cc1cccc(OCc2nnc(SCC(=O)Nc3ccc(C)c(C)c3)o2)c1 was read as ST2 inh inactive.
`COc1ccc(N2C(=O)NC(=O)/C(=C/c3cc(Br)c(O)c([N+](=O)[O-])c3)C2=O)cc1` gave ST2 inh inactive.
